Assay results: PubChem BioAssay (Tox21)
Records with an inconclusive call do not appear. Where a call stands in place of a potency, no number is given. Activity calls are given as the source filed them. Unless noted, calls come from the whole dose curve.

Assays:
[1] = Nuclear factor erythroid 2-related factor 2/antioxidant responsive element (Nrf2/ARE) small molecule agonists: qHTS cell viability counter screen in human keratinocytes (AID 1919968; active = well fitted curve in the direction sought with a large enough effect in the repeat runs; an effect the other way counts as inactive or inconclusive; note: nearly all actives have a fitted effect of over 55% in size)
Method in brief: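 Fluorescence read-out from CellTiter-Fluor after 1 h at 37 C. Wells held HaCaT-derived ARE-luciferase reporter cells (1,500/well) treated 23 h with DMSO-dissolved compounds. Run in the same wells as the luciferase agonist read.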

[2] = target: KiSS-1 receptor (Homo sapiens) (UniProt Q969F8); experiment: Human kisspeptin (KISS1R) small molecule agonists, calcium flux assay in KISS1R-HEK293 cells (AID 1920064; active = well fitted curve in the direction sought with a large enough effect in the repeat runs; an effect the other way counts as inactive or inconclusive)
KiSS-1 receptor (Homo sapiens), sequence (Q969F8 whole entry, looked up): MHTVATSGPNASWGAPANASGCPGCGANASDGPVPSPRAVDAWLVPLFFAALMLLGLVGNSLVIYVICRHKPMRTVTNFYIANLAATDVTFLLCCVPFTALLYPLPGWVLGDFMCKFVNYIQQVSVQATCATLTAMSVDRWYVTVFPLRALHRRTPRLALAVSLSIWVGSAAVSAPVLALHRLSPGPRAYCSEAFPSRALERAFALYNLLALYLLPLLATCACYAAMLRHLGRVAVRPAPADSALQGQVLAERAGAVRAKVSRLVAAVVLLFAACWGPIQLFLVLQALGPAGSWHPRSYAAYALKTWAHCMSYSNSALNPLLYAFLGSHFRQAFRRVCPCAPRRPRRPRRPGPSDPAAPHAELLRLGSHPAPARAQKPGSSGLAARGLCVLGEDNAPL
Method in brief: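 Calcium flux read-out: kinetic fluorescence at Ex/Em=480/540, 1 s intervals over 3 min, after pin-tool compound addition to dye-loaded KISS1R-HEK293 cells. Fifteen concentrations, triplicates.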

[3] = G protein-coupled receptor (GPCR) small molecule agonists, calcium flux assay: HEK293 wild type cell line counter screen (AID 1920065)
Method in brief: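 Agonist mode; 18 h seeding at 37 C, 1 h dye load at 37 C; compounds pinned from DMSO, ATP as positive control; kinetic fluorescence 480/540 nm, 3 min, 1 s reads; 15 concentrations, triplicate.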

[4] = p53 small molecule agonists, cell-based qHTS assay with human liver microsomes (AID 1963577)
Method in brief: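 Fluorescence of the beta-lactamase reporter in p53RE-bla cells, detected with LiveBLAzer substrate (2 h, room temperature, dark), served as the read-out after 16 h compound exposure at 37 C with human liver microsomes and NADPH, each 0.5 mg/mL final.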

[5] = p53 small molecule agonists, cell-based qHTS assay with rat liver microsomes (AID 1963578)
Method in brief: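 Cells carrying a p53 response element–beta-lactamase reporter were plated and rested 5 h, then dosed with compound in DMSO plus rat liver microsomes and NADPH, each at 0.5 mg/mL final. After 16 h at 37 C, LiveBLAzer substrate was added for 2 h.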

[6] = p53 small molecule agonists, cell-based qHTS assay with human liver microsomes: qHTS cell viability counter screen (AID 1963579); note: nearly all actives have a fitted effect of over 45% in size
Method in brief: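 Cytotoxicity counter screen: p53RE-bla, 4,000 cells/well; 5 h settle, 37 C/5% CO2; cpd + HLM 0.5 mg/mL + NADPH 0.5 mg/mL (final); 16 h, 37 C; CellTiter-Glo, 30 min RT, luminescence.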

[7] = p53 small molecule agonists, cell-based qHTS assay with rat liver microsomes: qHTS cell viability counter screen (AID 1963580); note: nearly all actives have a fitted effect of over 45% in size
Method in brief: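 Cytotoxicity counter screen: intracellular ATP read by CellTiter-Glo luminescence in the p53 reporter wells. HCT-116 p53RE-bla cells were treated for 16 h at 37 C alongside rat liver microsomes and NADPH, each 0.5 mg/mL final.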

[8] = p53 small molecule agonists, cell-based qHTS assay: qHTS cell viability counter screen (AID 1963581); note: nearly all actives have a fitted effect of over 45% in size
Method in brief: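 Cytotoxicity read-out: ATP-based luminescence (CellTiter-Glo, 30 min RT) measured in the same wells as the p53 reporter assay, HCT-116 p53RE-bla cells, 16 h compound exposure at 37 C.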

[9] = p53 small molecule agonists, cell-based qHTS assay (AID 1963582; active = well fitted activation curve with a large enough effect in the signal ratio in the repeat runs, not every such curve was filed as active; the % refers to the signal ratio)
Method in brief: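 Fluorescence intensity read-out of a beta-lactamase reporter under a p53 response element. Cells were exposed to DMSO-dissolved compounds for 16 h at 37 C, then developed with FRET substrate for 2 h at RT.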

[10] = target: 5-hydroxytryptamine receptor 2A (Homo sapiens) (UniProt P28223); experiment: 5-hydroxytryptamine receptor 2A (HTR2A) small molecule antagonists, cell-based qHTS assay (AID 1963586); note: nearly all actives have a fitted effect of over 45% in size
5-hydroxytryptamine receptor 2A (Homo sapiens), sequence (P28223 whole entry, looked up): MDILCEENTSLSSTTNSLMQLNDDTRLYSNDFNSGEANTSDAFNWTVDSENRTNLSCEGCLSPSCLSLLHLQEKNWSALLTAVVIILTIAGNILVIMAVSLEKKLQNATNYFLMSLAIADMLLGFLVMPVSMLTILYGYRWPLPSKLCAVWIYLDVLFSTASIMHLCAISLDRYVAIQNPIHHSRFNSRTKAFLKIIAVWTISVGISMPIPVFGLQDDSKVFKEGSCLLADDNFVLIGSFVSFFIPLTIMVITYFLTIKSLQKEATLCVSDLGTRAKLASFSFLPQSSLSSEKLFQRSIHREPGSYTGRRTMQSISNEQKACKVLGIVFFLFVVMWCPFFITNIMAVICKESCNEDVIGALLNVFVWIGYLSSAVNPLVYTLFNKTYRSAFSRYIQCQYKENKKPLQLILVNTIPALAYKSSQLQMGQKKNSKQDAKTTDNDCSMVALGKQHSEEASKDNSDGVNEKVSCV
Method in brief: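 CHO cells stably expressing human HTR2A were plated for 18 h at 37 C, then loaded with calcium dye for 1 h. Compounds were preincubated 5 min at room temperature before DOI (4 nM solution) was added. Kinetic fluorescence was read for 3 min.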

[11] = target: 5-hydroxytryptamine receptor 2A (Homo sapiens) (UniProt P28223); experiment: 5-hydroxytryptamine receptor 2A (HTR2A) small molecule agonists, cell-based qHTS assay (AID 1963587); note: nearly all actives have a fitted effect of over 30% in size
Method in brief: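 Kinetic calcium-flux fluorescence (2 min, 1 sec intervals) after compound addition in agonist mode. HTR2A-CHO cells were cultured 18 h, then dye-loaded 1 h at 37 C.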

[12] = target: Muscarinic acetylcholine receptor M1 (Homo sapiens) (UniProt P11229); experiment: Cholinergic receptor muscarinic 1 (CHRM1) small molecule antagonists, cell-based qHTS assay (AID 1963588); note: nearly all actives have a fitted effect of over 40% in size; note: potency is the fitted concentration of half-maximal effect
Muscarinic acetylcholine receptor M1 (Homo sapiens), sequence (P11229 whole entry, looked up): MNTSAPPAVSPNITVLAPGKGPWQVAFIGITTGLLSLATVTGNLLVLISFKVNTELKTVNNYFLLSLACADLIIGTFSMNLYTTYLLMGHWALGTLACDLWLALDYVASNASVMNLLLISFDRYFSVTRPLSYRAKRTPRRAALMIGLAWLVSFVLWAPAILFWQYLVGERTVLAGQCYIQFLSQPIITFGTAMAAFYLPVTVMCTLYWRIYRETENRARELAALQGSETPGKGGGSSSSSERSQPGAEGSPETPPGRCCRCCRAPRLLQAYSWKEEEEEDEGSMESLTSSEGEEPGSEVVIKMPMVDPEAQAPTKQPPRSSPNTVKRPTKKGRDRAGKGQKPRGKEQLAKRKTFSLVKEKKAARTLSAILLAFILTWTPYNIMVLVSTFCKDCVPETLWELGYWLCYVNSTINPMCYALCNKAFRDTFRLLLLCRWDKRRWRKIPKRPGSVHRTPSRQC
Method in brief: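 Compounds were tested at 15 concentrations in three independent runs. Dye-loaded CHRM1-CHO cells were exposed 5 min at room temperature before stimulation by acetylcholine added at 50nM. Intracellular calcium was read kinetically on FDSS for 3 min.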

[13] = target: Muscarinic acetylcholine receptor M1 (Homo sapiens) (UniProt P11229); experiment: Cholinergic receptor muscarinic 1 (CHRM1) small molecule agonists, cell-based qHTS assay (AID 1963589); note: nearly all actives have a fitted effect of over 35% in size
Method in brief: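 Calcium flux read-out: kinetic fluorescence at 1 sec intervals after pin-tool compound addition to dye-loaded CHRM1-CHO cells (human M1). Agonist mode; 15 concentrations tested in triplicate independent runs.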

[14] = cAMP Responsive Elements (CRE) small molecule agonists, cell-based qHTS assay (AID 1963590)
Method in brief: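 Beta-lactamase reporter readout: LiveBLAzer B/G FRET substrate, 2 h at room temperature, added after 3 h compound treatment of CRE-bla HEK 293T cells at 37 C/5% CO2.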

[15] = target: Beta-2 adrenergic receptor (Homo sapiens) (UniProt P07550); experiment: Adrenergic beta2 receptor (ADRB2) small molecule antagonists, cell-based qHTS assay (AID 1963592); note: series mostly up to about 92 µM; nearly all actives have a fitted effect of over 50% in size
Beta-2 adrenergic receptor (Homo sapiens), sequence (P07550 whole entry, looked up): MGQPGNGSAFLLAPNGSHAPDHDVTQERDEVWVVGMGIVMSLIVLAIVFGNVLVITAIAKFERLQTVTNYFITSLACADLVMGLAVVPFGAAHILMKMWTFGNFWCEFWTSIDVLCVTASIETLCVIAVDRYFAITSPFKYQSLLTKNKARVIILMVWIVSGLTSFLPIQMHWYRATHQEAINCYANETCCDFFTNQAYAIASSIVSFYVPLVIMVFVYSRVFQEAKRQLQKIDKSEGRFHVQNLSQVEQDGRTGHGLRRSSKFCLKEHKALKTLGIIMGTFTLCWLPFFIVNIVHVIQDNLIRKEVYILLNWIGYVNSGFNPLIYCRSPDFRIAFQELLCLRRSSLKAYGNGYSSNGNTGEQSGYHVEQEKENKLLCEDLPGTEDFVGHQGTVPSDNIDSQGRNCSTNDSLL
Method in brief: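 Assay format: CHO-ADRB2 cells, 18-20hr seeding at 37C/5% CO2, then compound plus 1nM isoproterenol agonist mix for 0.5hr RT. Homogeneous time-resolved fluorescence cAMP detection after 1hr, expressed as 665/615 nm ratio.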

[16] = target: D(2) dopamine receptor (Homo sapiens) (UniProt P14416); experiment: Dopamine D2 receptor (DRD2) small molecule agonists, cell-based qHTS assay (AID 1963594); note: nearly all actives have a fitted effect of over 35% in size
D(2) dopamine receptor (Homo sapiens), sequence (P14416 whole entry, looked up): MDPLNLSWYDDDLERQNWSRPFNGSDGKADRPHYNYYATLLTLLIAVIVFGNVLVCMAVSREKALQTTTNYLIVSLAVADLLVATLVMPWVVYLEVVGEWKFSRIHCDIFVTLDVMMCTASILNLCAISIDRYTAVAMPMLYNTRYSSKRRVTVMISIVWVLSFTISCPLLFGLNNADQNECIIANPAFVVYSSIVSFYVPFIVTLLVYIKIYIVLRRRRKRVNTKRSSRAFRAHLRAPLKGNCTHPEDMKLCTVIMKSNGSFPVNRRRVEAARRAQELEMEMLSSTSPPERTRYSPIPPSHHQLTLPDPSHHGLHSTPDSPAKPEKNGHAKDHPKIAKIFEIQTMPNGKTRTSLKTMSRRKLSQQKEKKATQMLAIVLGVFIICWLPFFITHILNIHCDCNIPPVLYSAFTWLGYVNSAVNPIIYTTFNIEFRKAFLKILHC
Method in brief: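 cAMP accumulation in DRD2-HEK293 cells measured by HTRF after 1 h detection; compounds added 10 min before NKH477 (200nM […]) forskolin-analogue stimulation, 30 min at room temperature, with Ro20-1724 present at 0.1 mM final.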

[17] = target: D(2) dopamine receptor (Homo sapiens) (UniProt P14416); experiment: Dopamine D2 receptor (DRD2) small molecule antagonists, cell-based qHTS assay (AID 1963595; active = well fitted inhibition curve with a large enough effect in the signal ratio in the repeat runs, with a control signal flat; the % refers to the signal ratio)
Method in brief: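 DRD2-HEK293; 0.1 mM Ro20-1724; cpd 10 min RT; NKH477 200 nM + quinpirole 12 nM, 30 min RT; HTRF cAMP (cAMP-d2/anti-cAMP cryptate), 665/620 nm ratio after 1 h.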

[18] = Nuclear factor erythroid 2-related factor 2/antioxidant responsive element (Nrf2/ARE) small molecule agonists: luciferase reporter gene qHTS assay in human keratinocytes (AID 1919969); note: nearly all actives have a fitted effect of over 35% in size
[19] = cAMP Responsive Elements (CRE) small molecule antagonists, cell-based qHTS assay (AID 1963591; active = well fitted inhibition curve with a large enough effect in the signal ratio in the repeat runs, not every such curve was filed as active; the % refers to the signal ratio)
Method in brief: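 HEK293T CRE-bla; 18 h preincubation; compound pin-transfer; NKH477 0.25 uM final, 3 h, 37 C; LiveBLAzer FRET substrate 2 h RT.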

[20] = target: Beta-2 adrenergic receptor (Homo sapiens) (UniProt P07550); experiment: Adrenergic beta2 receptor (ADRB2) small molecule agonists, cell-based qHTS assay (AID 1963593);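 note: CHO cells stably overexpressing human ADRB2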
Method in brief: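 CHO cells stably over-expressing ADRB2 were plated overnight at 37C, then dosed with compounds plus a stimulation mix containing 100uM IBMX and 25uM Ro-20-1724 for 0.5hr at room temperature. cAMP was measured by HTRF competition, 1hr.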

SMILES | Potency [1] | Potency [2] | Potency [3] | Potency [4] | Potency [5] | Potency [6] | Potency [7] | Potency [8] | Potency [9] | Potency [10] | Potency [11] | Potency [12] | Potency [13] | Potency [14] | Potency [15] | Potency [16] | Potency [17] | Potency [18] | Potency [19] | Potency [20]
CCC(C)CO (centres undefined) | inactive | inactive | inactive | inactive | inactive | inactive | inactive | inactive | inactive | inactive | inactive | inactive | inactive | inactive | inactive | inactive | inactive | – | – | –
CC1=CCC(=O)O1 | inactive | – | inactive | inactive | inactive | – | inactive | – | inactive | inactive | inactive | inactive | inactive | inactive | inactive | inactive | inactive | inactive | inactive | –
CCC(C)(C)C | inactive | – | inactive | inactive | inactive | inactive | inactive | inactive | inactive | inactive | inactive | inactive | – | inactive | inactive | inactive | inactive | inactive | inactive | –
CN(C)CCOC(c1ccc(Cl)cc1)c1ccccn1 (centres undefined) | inactive | inactive | inactive | inactive | inactive | inactive | inactive | inactive | inactive | inactive | inactive | 4.6 µM (active) | inactive | inactive | inactive | inactive | – | – | inactive | inactive
O=C(Cl)c1ccccc1[N+](=O)[O-] | inactive | inactive | inactive | inactive | inactive | inactive | inactive | inactive | inactive | inactive | inactive | inactive | inactive | inactive | inactive | inactive | inactive | – | inactive | –
OCCC(F)(F)C(F)(F)C(F)(F)C(F)(F)C(F)(F)C(F)(F)F | inactive | inactive | inactive | inactive | inactive | inactive | inactive | inactive | inactive | inactive | inactive | inactive | inactive | inactive | inactive | inactive | – | – | inactive | inactive
